# From PubChem
# Only some compounds are listed: those with a hit (about 1.8% of all), similar ones and a draw of the others.
# GALR2 antag = antagonists of human galanin receptor 2 (GALR2). O43603. GALR2-expressing cells, antagonist mode. inhibition, % at 4 µM. hit rate 0.39% among 140,000; in the data active = inhibition above about 27%;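 note: cells stimulated with galanin 1-16 at roughly its EC80; 0% = agonist challenge control and 100% = basal control without agonist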
# S1P2 agonist = S1P2 (human) receptor agonism; hit rate 0.46% among 97,000; S1P2-expressing cell line, agonist reporter read-out; activation, % at 4.5 µM; O95136; in the data active = activation above about 16%;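 note: 0% = vehicle low control and 100% = maximal reference agonist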
# Target sequence (O95136 whole entry, looked up): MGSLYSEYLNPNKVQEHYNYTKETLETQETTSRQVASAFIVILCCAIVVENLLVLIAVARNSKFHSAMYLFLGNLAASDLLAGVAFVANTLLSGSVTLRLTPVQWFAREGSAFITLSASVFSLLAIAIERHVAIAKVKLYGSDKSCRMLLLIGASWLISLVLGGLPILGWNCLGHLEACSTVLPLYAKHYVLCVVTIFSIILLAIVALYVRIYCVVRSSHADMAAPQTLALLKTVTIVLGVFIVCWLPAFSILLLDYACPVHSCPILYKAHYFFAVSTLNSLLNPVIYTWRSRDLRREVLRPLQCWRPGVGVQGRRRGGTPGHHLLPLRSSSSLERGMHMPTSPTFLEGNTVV
# MRP-1 activ = activators of MRP-1. H69AR cells + doxorubicin, viability rescue, CellTiter-Glo. viability increase, % at 10 µM. AID 799. hit rate 0.61% among 140,000;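 active = viability gain under doxorubicin at or above a set limit, the compound median plus 3 SD, cut at about 4.7% in these data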;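 note: MRP-1 overexpressing cells given doxorubicin 25 µM after compound pretreatment; 18-22 h compound pretreatment then 72 h with doxorubicin before readout; 0% = doxorubicin-only wells and 100% = vehicle-treated cells without doxorubicin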
# GALR2 ag = GALR2 (human) receptor agonism | AID 803 | hit rate 0.48% among 140,000 | O43603 | GALR2-expressing cells, agonist activation read-out | activation, % (test concentration not listed); in the data active = activation above about 5%, passing the limit was not always enough;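 note: 0% = vehicle buffer wells and 100% = reference agonist at full effect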
# MRP resist rev = MRP-mediated drug resistance reversal | differential viability (reversal), % at 10 µM | hit rate 0.04% among 85,000 | H69AR cells + 2 uM doxorubicin, CellTiter-Glo, 72 h;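 active = viability drop by adding the cancer drug above about 55%, with treated viability meeting a 40% cutoff, limit read from the data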;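 note: viability without doxorubicin minus viability with 2 µM doxorubicin for each compound; larger differential means the compound sensitizes cells more to doxorubicin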
# S1P2 blocker = blocks the human S1P2 receptor; inhibition, % at 5 µM; O95136; hit rate 0.21% among 97,000; cell-based S1P2 antagonist assay, inhibition at 5 uM; in the data active = inhibition above about 45%;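 note: CRE beta-lactamase reporter cells expressing human S1P2 stimulated with S1P; 0% = agonist at EC80 alone and 100% = agonist plus reference antagonist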
# GALR2 agon conf = GALR2 (human) agonism confirmed; shares compounds with GALR2 ag; GALR2-expressing cells, agonist activation; activation, % at 5.6 µM; hit rate 10% among 460; AID 864; in the data active = activation above about 8.4%;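 note: 0% = buffer-only vehicle wells and 100% = full reference agonist response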
# BLA act counter = beta-lactamase activation, GALR2 counterscreen; hit rate 10% among 460; activation, % at 5.6 µM; shares compounds with GALR2 ag; CHO NFAT-bla reporter, beta-lactamase FRET activation;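 active = activation above the screen-wide mean activation plus 3 SD, cut at about 8% in these data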;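 note: 0% = DMSO with PBS wells and 100% = thapsigargin positive control wells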
# * hit, by the source's call; x = no result shown.
SMILES,GALR2 antag,S1P2 agonist,MRP-1 activ,GALR2 ag,MRP resist rev,S1P2 blocker,GALR2 agon conf,BLA act counter
CCCCCCc1cc2cc(S(=O)(=O)c3ccc(C)cc3)c(=O)oc2cc1O,-16,x,-1,45*,x,x,15*,42*
Cn1c(=O)oc2cc(S(=O)(=O)N3CCCC(C(=O)Nc4ccccn4)C3)ccc21 (stereo not drawn),7,-5,-2,17*,5,-2,0,-2
O=c1[nH]c(C2CCCN(S(=O)(=O)c3ccccc3)C2)nc2c1nnn2Cc1ccccc1F (stereo not drawn),4,x,1,0,20,x,x,x
CCCNC(=S)N1CCC(c2nc3cc(C)c(C)cc3[nH]2)CC1,-10,-6,-4,32*,x,12,-1,-2
COCCn1c(N)c(C(=O)NCc2cccs2)c2nc3ccccc3nc21,-3,14,1,11*,x,-33,5,10*
CCN(CC)c1ccc2cc(S(=O)(=O)c3ccc(Cl)cc3)c(=O)oc2c1,-15,x,-2,43*,x,x,16*,29*
N#Cc1nc(COc2cccc(Cl)c2)oc1N1CCCC1,-5,-4,-2,-2,11,24,x,x
NC(=O)CSc1nc2scc(-c3ccco3)c2c(=O)n1-c1ccccc1,-2,-4,-1,-4,4,-16,x,x
C/C(=N\NC(=S)Nc1cccc(C)c1)c1ccccc1,4,-2,-3,-3,x,10,x,x
COC(=O)C1=C(C)Nc2nnnn2C1c1ccccc1Cl (stereo not drawn),0,-1,-2,0,-4,-3,x,x
O=C(O)c1ccccc1C(=O)Nc1ccc(S(=O)(=O)NC2CCCCC2)cc1,0,x,1,14*,x,x,-1,-2
CCOC(=O)c1ccc(NC(=S)N2CCSC2c2ccc(Cl)cc2)cc1 (stereo not drawn),-22,x,-2,8.8*,x,x,9.4*,18*
C=CCn1c(-c2ccc(OC)cc2)nc2nc3ccccc3nc21,-5,-1,-3,-2,-5,-15,x,x
N#Cc1c(N)n(CCc2ccc(F)cc2)c2nc3ccccc3nc12,-19,16,0,15*,-14,-30,4,9.4*
Nc1c(C(=O)NCc2ccco2)c2nc3ccccc3nc2n1CCc1ccc(F)cc1,-13,13,-5,24*,-6,-34,10*,18*
COc1ccc(NC(=O)c2ccc(-c3ccccc3)cc2)cc1NS(=O)(=O)c1ccc(F)cc1,12,x,-1,-2,x,x,x,x
CCOc1cc(C2C(C(=O)OC(C)C)=C(C)N=C3SCCC(=O)N32)ccc1OC(C)=O (stereo not drawn),-9,1,-4,-1,2,-9,x,x
CCn1c(COc2ccc(Cl)cc2)nnc1SCc1ccc(C#N)cc1,-2,-3,1,-2,26,-2,x,x
O=C1NC(c2ccco2)Nc2sc3c(c21)CCN(Cc1ccccc1)C3 (stereo not drawn),-8,9,-1,16*,-2,-10,0,1
CC1(C)CC(=O)C2=C(C1)N(CCN1CCOCC1)C1=C(C(=O)CC(C)(C)C1)C2c1cccc(Cl)c1,0,6,-5,9,26,-8,2,3
COC(=O)C1=CN(CC2CCCO2)C=C(C(=O)OC)C1c1ccccc1C(F)(F)F (stereo not drawn),-8,11,-3,12*,0,2,3,8
N#Cc1cc2c(=O)n3ccccc3nc2n(CCCN2CCOCC2)c1=O,2,x,1,8.6*,2,x,3,8.2*
COc1ccc(N2CCN(c3nc(NCCO)nc(N4CCOCC4)n3)CC2)cc1,-3,-5,1,-1,19,4,x,x
O=C(CN1CCCCC1)Nc1cc(Cl)ccc1Cl,1,-7,-2,180*,20,-25,-1,0
Cc1c(/C=N/n2cnnc2)c2ccccc2n1C,2,-3,-3,12*,7,13,-1,-2
SMILES,GALR2 antag,S1P2 agonist,MRP-1 activ,GALR2 ag,MRP resist rev,S1P2 blocker,GALR2 agon conf,BLA act counter
CC(=O)Nc1ccc(C(=O)OCC(=O)NC(=O)NC(C)(C)C)cc1,-5,-7,1,-1,-12,-3,x,x
CC(C)(C)c1ccc(S(=O)(=O)NCC(=O)N2CCN(C(=O)c3ccco3)CC2)cc1,-11,-5,-3,0,15,-11,x,x
Cc1c(Cl)c([N+](=O)[O-])nn1CC(=O)NC12CC3CC(CC(C3)C1)C2,-18,-2,-3,38*,x,-20,0,0
CC1CCCN(c2c([N+](=O)[O-])c(=O)oc3ccccc23)C1 (stereo not drawn),-5,-4,-1,28*,x,24,0,1
COc1cccc(N2CCN(c3ncnc4c3[nH]c3ccccc34)CC2C)c1 (stereo not drawn),21,x,-4,0,x,x,x,x
COC(=O)[C@@]1(Cc2ccc(OC)cc2)[C@H]2c3cc(C(=O)N4CCCC4)n(CCc4c[nH]c5ccc(O)cc45)c3C[C@H]2CN1C(=O)c1ccccc1,1,x,-2,0,x,x,x,x
Cc1ccc(C2CC(=O)Oc3cc(O)ccc32)cc1 (stereo not drawn),0,x,-1,-1,x,x,x,x
O=C(O)C(Cc1ccccc1)N1Cc2ccccc2C1=O (stereo not drawn),-3,-5,-1,11,-6,-4,-1,-3
CC(=O)c1ccc(OCCCC(=O)OCC(=O)N2CCN(c3ccccc3)CC2)cc1,13,-7,-2,68*,2,-4,-1,-2
CCOC(=O)c1c(C)[nH]c(C(=O)COC(=O)[C@H](C)NC(=O)c2ccccc2Cl)c1C,5,x,2,-2,x,x,x,x
CCCCNC(=O)c1ccc(Cn2c(=S)[nH]c3c([nH]c4ccc(OC)cc43)c2=O)cc1,5,x,-1,10*,x,x,3,0
Cc1cc(=O)oc(C)c1C(=O)N1CCN(Cc2ccc3c(c2)OCO3)CC1,12,-1,-1,-2,10,2,x,x
CC(=O)Nc1ccc(Sc2ncccc2C(=O)Nc2ccc(OC(F)(F)F)cc2)cn1,-38,-5,-2,22*,x,3,16*,43*
Cn1cc(Br)c(C(=O)NNC(=O)c2ccc(Br)cc2)n1,11,x,7.6*,0,x,x,x,x
COc1ccc(CCNC(=O)CC2Nc3ccccc3NC2=O)cc1 (stereo not drawn),-1,-3,-1,-1,10,19,x,x
CCOC(=O)c1c(NC(=O)CSc2n[nH]c(CNc3ccccc3)n2)sc(C)c1C,-2,-2,-5,0,-9,-16,x,x
Cc1cccc(C(=O)N=c2c(C#N)cc3c(=O)n4cccc(C)c4nc3n2Cc2ccco2)c1,-8,3,-1,8,32,6,5,8.3*
O=C(O)C[C@@H](O)C(=O)O,14,x,0,-1,-6,x,x,x
CCN(CC)c1ccc2c(Cl)cc(=O)oc2c1,22,9,-4,9,x,47*,2,7
COc1ccc(N2CCN(C(=O)c3cccc(N4C(=O)C5CC=CC(C)C5C4=O)c3)CC2)cc1 (stereo not drawn),12,-2,-2,-1,12,6,x,x
Cc1c(C(=O)N2CCCCC2)sc(NC(=O)C(C)C)c1C#N,-11,-3,-2,-3,8,0,x,x
CCn1cc(C(=O)NC(C)C23CC4CC(CC(C4)C2)C3)cn1 (stereo not drawn),-4,x,0,1,x,x,x,x
